The nature of test [1]: qHTS assay to identify small molecule antagonists of the estrogen related receptor (ERR) signaling pathway from Tox21 library - cell viability counter screen (AID 1224834). Further: nearly all actives have a fitted effect of over 30% in size. A digest of the protocol: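 Multiplexed viability counter screen in ERR cells: 17.5 h compound exposure at 37 C, CellTiter-Fluor added, 30 min at 37 C/5% CO2, fluorescence read.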
(qHTS replaces the single test concentration by a dilution series.)

For test [2], the target named is Luciferin 4-monooxygenase (Photinus pyralis) (UniProt P08659). Nature of the test: qHTS assay to identify small molecule inhibitors of firefly luciferase (AID 1224835). Further: nearly all actives have a fitted effect of over 25% in size. Further: potency means the concentration at half of the fitted maximal effect. On activity change, negative = inhibition: series mostly up to about 120 µM. A digest of the protocol:
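Biochemical qHTS: compounds run as interplate titrations against purified firefly enzyme, with D-luciferin and ATP each at its KM concentration. Light output recorded by CCD imaging.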

Test [3] can be described thus: qHTS assay to identify small molecule agonists of the constitutive androstane receptor (CAR) signaling pathway - cell viability counter screen (AID 1224836). Further: series mostly up to about 92 µM; nearly all actives have a fitted effect of over 45% in size. A digest of the protocol: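 Counter screen multiplexed with the CAR reporter readout: HepG2 cells co-transfected with hCAR and the CYP2B6-2.2kb construct receive a 15-concentration compound series and 0.75 uM PK11195 (final), then CellTiter-Fluor fluorescence is read after 23 h.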

The nature of test [4]: qHTS assay to identify small molecule antagonists of the constitutive androstane receptor (CAR) signaling pathway - cell viability counter screen (AID 1224837). Further: series mostly up to about 92 µM; nearly all actives have a fitted effect of over 45% in size. The procedure, abridged:
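Read-out: CellTiter-Fluor fluorescence after 23 hr at 37 C/5% CO2. Cells: HepG2 double-stable for hCAR and CYP2B6-2.2kb. Compounds tested at 15 concentrations in the presence of CITCO, final concentration 50 nM.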

Test [5] has as its target Nuclear receptor subfamily 1 group I member 3 (Homo sapiens) (UniProt Q14994). Put plainly: qHTS assay to identify small molecule antagonists of the constitutive androstane receptor (CAR) signaling pathway (AID 1224838).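 Further: HepG2 cells stably expressing hCAR with CYP2B6 luciferase reporter stimulated by CITCO; nearly all actives have a fitted effect of over 40% in size.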 A digest of the protocol:
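Read-out: ONE-Glo luciferase luminescence after 30 min at room temperature. HepG2-CYP2B6-hCAR double-stable cells, compounds in 15-point titration plus 50 nM CITCO final, 24 h at 37 C/5% CO2.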

Test [6] has the same target. Put plainly: qHTS assay to identify small molecule agonists of the constitutive androstane receptor (CAR) signaling pathway (AID 1224839). Further: nearly all actives have a fitted effect of over 15% in size. Further: potency means the concentration at half of the fitted maximal effect. On activation: series mostly up to about 92 µM. The procedure, abridged: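 A 15-concentration quantitative screen uses HepG2 cells co-transfected stably with human CAR and CYP2B6-2.2kb reporter. Treatment lasts 24 h with 0.75 uM PK11195 final present; ONE-Glo luminescence is the signal.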

Test [7] in a line: qHTS assay to identify small molecule antagonists of the estrogen related receptor signaling pathway with the pleiotropic PPARgamma coactivator (PGC) from Tox21 10K library - cell viability counter screen (AID 1224840; active means well fitted cell-killing curve with a large enough effect in the repeat runs, not every such curve was filed as active; further: nearly all actives have a fitted effect of over 40% in size). The procedure, abridged:
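Fluorescence read-out of CellTiter-Fluor viability reagent, added after cells had been exposed to compound in DMSO for 17.5 h at 37 C; 30 min development at 37 C/5% CO2. Cells: PGC/ERR line, 2,000/well.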

Test [8] can be described thus: qHTS assay to identify small molecule agonists of the estrogen related receptor signaling pathway with the pleiotropic PPARgamma coactivator (PGC) (AID 1224823). The procedure, abridged:
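Luminescence from One-Glo reagent (30 min, room temperature) was read after 18 h compound treatment at 37 C of PGC/ERR cells plated 6 h beforehand; compounds delivered in DMSO by pin tool.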

Test [9] is described as follows: qHTS assay to identify small molecule antagonists of the estrogen related receptor signaling pathway with the pleiotropic PPARgamma coactivator (PGC) from Tox21 10K library (AID 1224841; call rule not given here; further: series mostly up to about 92 µM; actives are mostly falling curves and most rising ones were filed inactive; nearly all actives have a fitted effect of over 50% in size). The procedure, abridged: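 Luminescence read-out (One-Glo luciferase reagent, 30 min at room temperature) from PGC/ERR cells exposed to DMSO-dissolved test compounds for 18 h at 37 C; cells, 2,000 per well, had been preincubated 6 h before compound transfer.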

Test [10] in a line: qHTS assay to identify small molecule agonists of the estrogen related receptor signaling pathway with the pleiotropic PPARgamma coactivator (PGC) from Tox21 10K library (AID 1224842). Further: nearly all actives have a fitted effect of over 15% in size. The procedure, abridged:
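PGC/ERR reporter cell line, 2,000 cells per well, incubated 6 h at 37 C before 23 nL compound in DMSO was added. After 18 h at 37 C, One-Glo luminescence read following 30 min at room temperature.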

Each structure is given as a SMILES string. Inconclusive results are not listed. Unmarked numbers belong to inactive results. Calls of active or inactive are those of the source. Unless noted, the call rests on the fitted dose curve; in most records, active means well fitted curve in the direction sought with a large enough effect in the repeat runs; inconclusive means weak or mixed curves; inactive means no such curve, though single readings can be large; an effect the other way counts as inactive or inconclusive.

This note sets out measurements from PubChem BioAssay (Tox21).
On the % scale 0 is the no-effect control and ±100 the full control effect.

Chain of Luciferin 4-monooxygenase (Photinus pyralis) (P08659 whole entry, looked up): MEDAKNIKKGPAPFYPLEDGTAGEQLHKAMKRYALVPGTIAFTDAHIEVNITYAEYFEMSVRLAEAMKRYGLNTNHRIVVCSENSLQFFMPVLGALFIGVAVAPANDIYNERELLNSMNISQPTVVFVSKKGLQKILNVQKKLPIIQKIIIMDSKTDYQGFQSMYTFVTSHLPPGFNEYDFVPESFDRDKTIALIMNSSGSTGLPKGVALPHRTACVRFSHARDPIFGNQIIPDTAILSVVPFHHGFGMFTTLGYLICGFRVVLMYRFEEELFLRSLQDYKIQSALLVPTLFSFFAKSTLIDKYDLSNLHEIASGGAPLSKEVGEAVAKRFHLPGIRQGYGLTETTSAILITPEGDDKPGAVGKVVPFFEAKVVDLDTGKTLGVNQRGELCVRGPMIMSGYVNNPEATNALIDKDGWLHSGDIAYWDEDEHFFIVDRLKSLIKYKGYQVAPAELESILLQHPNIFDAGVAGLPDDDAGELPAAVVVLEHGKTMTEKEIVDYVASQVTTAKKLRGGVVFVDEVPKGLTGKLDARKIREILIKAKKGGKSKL
Chain of Nuclear receptor subfamily 1 group I member 3 (Homo sapiens) (Q14994 whole entry, looked up): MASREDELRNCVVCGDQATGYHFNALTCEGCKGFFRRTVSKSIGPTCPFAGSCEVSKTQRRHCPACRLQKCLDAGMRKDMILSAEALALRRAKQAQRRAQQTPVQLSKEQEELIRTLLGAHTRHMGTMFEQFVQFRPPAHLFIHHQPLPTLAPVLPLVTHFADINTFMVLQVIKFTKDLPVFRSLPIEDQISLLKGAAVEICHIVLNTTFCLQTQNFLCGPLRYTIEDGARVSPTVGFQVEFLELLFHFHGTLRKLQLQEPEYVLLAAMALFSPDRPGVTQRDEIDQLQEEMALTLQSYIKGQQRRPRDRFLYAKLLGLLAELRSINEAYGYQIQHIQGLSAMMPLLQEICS

`O=C(C(=O)c1ccco1)c1ccco1`: the Potency entry in test [1], in test [2], in test [3], in test [4], in [5] and in [6] was “inactive” throughout. In addition, in test [7], the Potency result is “inactive”.

In the case of `CC(=O)OC(C)C[N+](C)(C)C` (configuration not stated), in [8], the result was inactive. Moreover, the Potency result in [1], in test [2], in test [3], in test [4], in test [5] and in test [6] was “inactive” each time. For the same compound, the Potency entry in [7], in [9] and in test [10] was “inactive” throughout.

Take `CCCCCc1ccco1`: the Potency result in test [1], in [2], in [3], in test [4], in test [5] and in [6] was “inactive” in each case. For the same compound, in [7], the Potency result is “inactive”.

As for `c1ccc(CNc2ncnc3c2ncn3C2CCCCO2)cc1` (configuration not stated), the Potency entry in test [1], in [3], in [4], in [5] and in test [7] was “inactive” in each case. Also, the Potency in test [2] is 39.9 µM (active); in test [6], 9.69 µM (active).

Turning to `O=c1[nH][nH]c(=O)c2cc([N+](=O)[O-])ccc12`, the Potency result in [1], in [2], in [3], in test [4], in test [5] and in [6] was “inactive” in each case. Moreover, in [7], the Potency entry is “inactive”.

In the case of `Nc1ccc(S(=O)(=O)NCc2ccccc2)cc1`, the Potency result in test [1], in test [2], in [3], in [4], in test [5] and in [6] was “inactive” each time. Further, the Potency entry in test [7] was “inactive”.

With `O=C(O)CO`, the Potency result in test [1], in test [2], in [3], in [4], in test [5] and in test [6] was “inactive” throughout. The Potency result in [7] was “inactive”.

For the compound `O=C(O)c1cccc(C[C@@H]2COc3ccc(OCc4nc5cc(F)ccc5s4)cc3[C@@H]2O)c1`, the Potency result in test [1], in test [2], in test [3], in test [4], in test [5] and in test [6] was “inactive” in each case. Also, in [7], the Potency entry is “inactive”.

On to `CC(CCc1ccc(O)cc1)NCCc1ccc(O)c(O)c1` (configuration not stated), for which the compound was called inactive in test [8]. For the same compound, the Potency entry in test [1], in test [2], in test [3], in test [4], in [7] and in test [9] was “inactive” in each case. For the same compound, the Potency entry in test [10] is “inactive”.

For the compound `CCCCCCCCCCCCCCN(C)C`, the figures for the viability change, negative = cytotoxic in [1], in [3] and in test [7] were -1.07% [at 19 µM], 5.26% [at 19 µM] and -1.6% [at 19 µM], respectively. Also, the activity change, negative = inhibition in test [2] is -3.07% [at 23.6 µM]. The activity change, negative = cytotoxicity in [4] was -1.86% [at 19 µM]. The activity, negative = inhibition in test [5] was 21.5% [at 19 µM]. Moreover, in [6], the activation was -0.414% [at 19 µM].

Take `O=NN(CCCl)C(=O)NCCCl`: the outcome in test [8] was inactive. The Potency result in [1], in [2], in test [3], in [4], in test [5] and in [7] was “inactive” in each case. The Potency entry in test [9] and in [10] was “inactive” throughout.

`CC1=C2[C@@H]([C@H](C)CC[C@H]2/C=C(\C)C(=O)O)[C@H](O)C1`: the Potency result in test [1], in test [2], in test [3], in [4], in test [5] and in test [6] was “inactive” in each case. Also, the Potency entry in [7] was “inactive”.

With `Cc1ccccc1S(N)(=O)=O`, the Potency entry in test [1], in [2], in test [3], in [4], in test [5] and in [6] was “inactive” throughout. Also, in [7], the Potency entry was “inactive”.

As to `O=C(O)CNC(=O)c1ccccc1I`, the Potency result in test [1], in [2], in test [3], in test [4], in [5] and in test [6] was “inactive” each time. In addition, the Potency result in test [7] was “inactive”.

On to `CC(=O)OCC(C)C`, for which the Potency result in test [1], in [2], in test [3], in test [4], in test [5] and in test [6] was “inactive” each time. In addition, the Potency result in test [7] is “inactive”.

Consider `NC(=O)CCCCC(N)=O`, for which the Potency entry in [1], in test [2], in test [3], in [4], in test [5] and in test [6] was “inactive” throughout. For the same compound, the Potency entry in test [7] is “inactive”.

As for `COC(CC(C)CCCC(C)(C)O)OC` (configuration not stated), the Potency entry in [1], in [2], in [3], in [4], in [5] and in test [6] was “inactive” throughout. Moreover, in test [7], the Potency result is “inactive”.

Take `O=C(CCS)OCC(COC(=O)CCS)(COC(=O)CCS)COC(=O)CCS`: the Potency entry in test [1], in [2], in test [3], in [4], in test [5] and in test [6] was “inactive” throughout. For the same compound, the Potency entry in test [7] was “inactive”.

Take `CC1CCCC(=O)C1=O` (configuration not stated): the Potency result in [1], in test [2], in test [3], in [4], in test [5] and in [6] was “inactive” throughout. Also, in test [7], the Potency result was “inactive”.

For the compound `O=C(O)CCC(=O)OC[C@@H](NC(=O)C(Cl)Cl)[C@H](O)c1ccc([N+](=O)[O-])cc1`, the Potency result in test [1], in test [2], in [3], in test [4], in test [5] and in test [6] was “inactive” throughout. Besides, the Potency entry in [7] was “inactive”.

As to `CC(=O)C(C)=O`, the Potency entry in test [1], in test [2], in [3], in test [4], in test [5] and in [6] was “inactive” each time. The Potency entry in [7] was “inactive”.

As for `CCCCCCC(O)CCCCCCCCCCC(=O)OC` (configuration not stated), the Potency result in test [1], in [2], in [3], in test [4], in test [5] and in [6] was “inactive” each time. Also, in test [7], the Potency result is “inactive”.

On to `O=S(=O)(O)CO`, for which the Potency result in test [1], in [2], in test [3], in [4], in [5] and in test [6] was “inactive” throughout. The Potency entry in test [7] was “inactive”.

`CSSc1ccoc1C`: the Potency entry in test [1], in test [2], in test [3], in test [4], in test [5] and in test [6] was “inactive” throughout. Further, the Potency entry in test [7] was “inactive”.

`CCc1ccc(C)cc1`: the Potency entry in test [1], in test [2], in test [3], in test [4], in [5] and in test [6] was “inactive” each time. In test [7], the Potency result was “inactive”.

As to `FC(F)(F)C(F)(F)C(F)(F)C(F)(F)CCI`, the Potency entry in [1], in [2], in [3], in test [4], in test [5] and in test [6] was “inactive” each time. In addition, in [7], the Potency entry was “inactive”.

With `COc1ccc(CCN(C)CCCN2CCc3cc(OC)c(OC)cc3CC2=O)cc1OC`, the Potency entry in test [1], in [2], in [3], in [4], in test [5] and in test [6] was “inactive” throughout. For the same compound, the Potency result in test [7] is “inactive”.

Turning to `CC(C(=O)O)c1ccc(C(=O)c2cccs2)cc1` (configuration not stated), the Potency result in test [1], in [2], in [3], in test [4], in test [5] and in [6] was “inactive” in each case. In addition, in test [7], the Potency result is “inactive”.
